# Screens: PubChem BioAssay, University of Kansas High Throughput Screening Laboratory
# Only a selection was taken, and hits are over-represented in it overall.
# Pf apPOL inh: Pf-apPOL DNA polymerase inhibition; Recombinant Pf-apPOL, molecular beacon fluorescence, 1.5 h; inhibition, % at 10 µM; hit rate 0.25% among 210,000; AID 1794808
# mHTT-CaM PPI inh: mHTT-calmodulin interaction abrogation | P42858 | AlphaScreen His-mHTT/GST-CaM binding, luminescence | inhibition, % at 15 µM | hit rate 3.6% among 190,000 | AID 1671202;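 further: 0% = both proteins with DMSO and 100% = one protein alone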
# * = called active by the depositor; . = no result given; ! = not active in a repeat. No stated cut-off is given here; in the data, active means inhibition above about 50%; inactive means the rest.
SMILES,Pf apPOL inh,mHTT-CaM PPI inh
N#C/C(=C\c1c(F)cccc1Cl)c1nn(CCO)c(N)c1C#N,8.8,-1.2
COc1cc(OC)c(OC)cc1/C=C1/N=C(c2ccc(Cl)c(Cl)c2)OC1=O,2.2,1.0
O=[N+]([O-])c1ccc(S(=O)(=O)NCCc2ccc(F)cc2)cc1,-2.3,-0.9
COc1ccc(S(=O)(=O)N(CC(N)=O)c2ccc(C)cc2)cc1OC,-3.4,-1.4
COc1ccccc1CNS(=O)(=O)c1ccc2[nH]c(=O)sc2c1,-0.9,-1.0
COc1ccc(CNc2ccc(-c3nc(-c4ccc(F)cc4)no3)cn2)cc1,-0.7,-8.3
CC1(C(=O)NCc2ccc(F)cc2)CCCN(S(=O)(=O)c2ccc3c(c2)CCCC3)C1 (stereo unspecified),-6.5,64.9*
CCCc1cc(=O)n2[nH]c(C)c(-c3ccccc3)c2n1,1.2,4.9
CC(C)C(=O)NCCc1csc(C2CCCN(C(=O)c3ccco3)C2)n1 (stereo unspecified),-1.5,1.9
O=C1Nc2ccc(Br)cc2/C1=C/c1cccs1,1.2,58.0*
OCCNC12CC3CC(CC(C3)C1)C2,.,-7.6
O=C(Nc1ccc(Oc2ccccc2)cc1)C1CC(=O)N(c2ccccc2Cl)C1 (stereo unspecified),-0.2,72.2*
COc1ccccc1CC(=O)Nc1ccc2c(c1)OCO2,-4.5,7.4
CCOC(=O)C(C)Oc1ccc2c(c1)OC(=Cc1ccco1)C2=O (stereo unspecified),-2.7,-1.7
Cc1ccc(-n2ncc3c(NCc4ccc(F)cc4)ncnc32)c(C)c1,0.2,10.0
COc1cccc(/C=C2\C(=O)NN(c3ccc(C)c(C)c3)C2=O)c1,-4.6,9.0
COc1ccc(C2CC(C(F)(F)F)n3nc(C(=O)N(C)Cc4ccccc4)c(Cl)c3N2)cc1 (stereo unspecified),-3.8,89.0*
CCOC(=O)C1CCc2sc(NC(=O)c3n[nH]c4ccccc34)nc21 (stereo unspecified),9.2,97.5*
Nc1ccc(-c2ccc(S(=O)(=O)c3ccc(-c4ccc(N)cc4)cc3)cc2)cc1,-2.4,62.4*
CCNc1cc(N2CCC(CCC(=O)N3CCN(c4ccccc4C)CC3)CC2)ncn1,-5.6,24.3
O=C(Cc1csc(NC(=O)c2ccc(=O)[nH]c2)n1)NCCc1c[nH]c2ccccc12,-13.8,9.8
COc1cc(/C=C2\C(=O)Nc3ccc(F)cc32)cc(OC)c1OC,-7.4,16.0
C=C1CCN([C@@H](CC(C)C)C(=O)O)S(=O)(=O)c2ccccc21,2.1,3.7
CCOC(=O)CC1(NC(=O)N2CCc3c(nc(-c4ccccc4)[nH]c3=O)C2)CCCCC1,-7.8,14.9
CCc1nc2nc(C)cc(N3CCN(c4ccc(C)cc4C)CC3)n2n1,-7.5,63.4*
SMILES,Pf apPOL inh,mHTT-CaM PPI inh
Cc1ccc(-c2csc(=Nc3ccccc3)n2CCO)cc1,-6.1,52.0*
COc1ccc(NC(=O)c2c(Cl)cc(Cl)nc2Cl)cc1,-1.4,-8.0
CN(C)C1CCN(Cc2ccccc2C(F)(F)F)CC1CO (stereo unspecified),-6.4,-4.2
Cc1ccc(S(=O)(=O)N(C)c2ccc(N)cc2)cc1,23.7,5.9
Cc1cc(-c2cc(Cl)ccc2O)n[nH]1,-4.0,5.5
O=C(CC(c1ccccc1)c1ccccc1)NCCn1nc(-c2ccc(F)cc2)ccc1=O,-13.0,94.8*
CN(c1cc2c(c3c1ccn3C)C1CCC2C1)C1CCCCC1 (stereo unspecified),-3.2,70.3*
Cc1ccc(C(=O)N2CCN(c3cccc(Cl)c3)CC2)cc1,-6.3,23.2
C=C[C@H](CC(C)C)N(Cc1ccccc1)S(=O)(=O)N(Cc1ccccc1)[C@@H](C=C)CC(C)C,-3.4,-11.5
COCCNC(=O)C1CCN(Cc2cc3ccccc3n2Cc2cccc(F)c2)CC1,-2.9,63.0*
N#CC1=C(N)C(C#N)(C#N)C(c2ccc(Cl)c(Cl)c2)C2CCCC=C12 (stereo unspecified),6.1,100.0*
COC(=O)CNC(=O)N1CCCCCC1c1cccc(C)c1 (stereo unspecified),-0.8,-8.3
N=C1S/C(=C\c2ccc(-c3ccc(Cl)cc3C(=O)O)o2)C(=O)N1c1nccs1,-1.8,75.0*
O=[N+]([O-])c1ccc(NC(c2ccco2)c2ccc3cccnc3c2O)cc1 (stereo unspecified),-4.6,100.0*
CC(=O)n1c(C=Nc2ccc(Cl)cc2)c(O)c2ccccc21,-0.8,-2.0
COc1ccc(Cl)cc1C(=O)Nc1c2c(nn1-c1cccc(Cl)c1)CS(=O)(=O)C2,-5.8,-1.0
O=C1CSC(c2cn(-c3ccccc3)nc2-c2cccnc2)N1Cc1ccccc1 (stereo unspecified),-36.4,28.0
CCc1ccc(C2CC(=O)Nc3n[nH]c(-c4ccccc4)c32)cc1 (stereo unspecified),-1.2,-3.9
CC(C)(Oc1ccc(Cl)cc1)C(=O)N1CCN(c2ccc(F)cc2)CC1,-1.6,94.0*
Cc1cccc(-n2nc3c(c2NC(=O)C2CCCC2)CSC3)c1C,-4.7,23.0
Cc1ccc(-c2cc(O)cc3sc(=O)oc23)cc1Cl,-4.9,53.0*
COc1ccc(Br)cc1/C=C/c1ccc2cccc(O)c2n1,-5.4,45.0
CCCCOc1ccc(C2=N/C(=C\c3cccc(F)c3)C(=O)O2)cc1,-4.2,3.0
Cc1ccc(N(CC(O)CN2C(=O)NC(C)(C)C2=O)S(=O)(=O)c2ccc([N+](=O)[O-])cc2)cc1 (stereo unspecified),-3.1,61.0*
CC1CCCC(NC(=O)CN2N=C(c3ccccc3)CCC2=O)C1C (stereo unspecified),-10.7,3.0
SMILES,Pf apPOL inh,mHTT-CaM PPI inh
CCOc1ccc(C(=O)N2CCc3c(c(C(=O)NCc4cccc(C)c4)nn3C)C2)cc1,-11.0,-0.8
CCOC(=O)Cc1ccc(NC(=O)N2CCCn3nc(-c4ccncc4)cc3C2)cc1,-9.9,8.0
COc1cc(NC=C2C(=O)OC3(CCCCC3)OC2=O)c(OC)cc1Cl,-0.4,-59.3
Nc1c2c(-c3cc(F)ccc3F)nc(N3CCCC3)nc2nn1-c1ccccc1,-2.1,43.6
COc1ccc(S(=O)(=O)N(CC(=O)NCc2cccnc2)Cc2ccccc2)cc1OC,-0.7,-3.0
CCc1nc2c(NC(=O)CCc3ccc(OC)cc3)cccn2n1,-1.8,-1.9
Cc1ccc(C)c(N2CCN(C(=O)C3c4ccccc4CCN3C(=O)C3CC3)CC2)c1 (stereo unspecified),-1.5,56.9*
COc1cccc(C(CC(=O)N2CCCC2)c2c[nH]c3ccccc23)c1 (stereo unspecified),-3.7,13.5
O=C(Nc1c2c(nn1-c1cccc(Cl)c1)CSC2)c1ccc(Br)cc1,-3.1,-4.0
CN(C)c1ccc(-c2cc[n+](-c3nc4ccccc4nc3[N-]S(=O)(=O)c3ccccc3)cc2)cc1,.,-10.6
O=C(O)c1cccc2c1NC(c1ccc(F)cc1)C1CC=CC21 (stereo unspecified),0.6,96.0*!
O=C(c1ccccc1)c1ccc(N2CCOCC2)c([N+](=O)[O-])c1,-4.0,17.8
C=C1CCN([C@@H](CC(C)C)C(=O)Nc2nc3ccc(Cl)cc3s2)S(=O)(=O)c2ccccc21,-4.3,94.2*
CCOc1ccc(C(=O)N2CCC(n3cnc4ccc(C)cc43)CC2)cc1,-2.6,77.1*
OC(CN1CCNCC1)Cn1c2ccccc2c2cc(Br)ccc21 (stereo unspecified),-2.1,50.7*
O=S(=O)(NCCCN1CCOCC1)c1cc(Br)c(Br)s1,-3.4,10.0
Cc1ccc(/C=C(\C#N)c2nc3ccc(C)cc3[nH]2)cc1,1.0,-12.2
